Records with an inconclusive call do not appear. Activity calls are given as the source filed them. Unless noted, calls come from the whole dose curve; as a rule, active = well fitted curve in the direction sought with a large enough effect; inconclusive = small, poorly fitted or top-dose-only effect, or another doubt; inactive = no such curve, though single readings can be large; an effect the other way counts as inactive or inconclusive.
What was measured:
[1] = molecular target: Peroxisome proliferator-activated receptor alpha (Homo sapiens) (UniProt Q07869); test: qHTS assay for small molecule agonists of the peroxisome proliferator-activated receptor alpha (PPARalpha) signaling pathway (AID 651778); details: PathHunter PPARalpha complementation, chemiluminescence, 6 h; active compounds read high; note: % of control where 0% means no effect
How it was run: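 Cells plated at 2,000/well and held overnight at 37 C, 5% CO2, then compound added by pin tool for 6 hr; after PathHunter detection reagent and 60 min at room temperature, chemiluminescence from enzyme complementation was read.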

[2] = molecular target: Nuclear receptor ROR-gamma (Homo sapiens) (UniProt P51449); test: qHTS assay for small molecule antagonists of the retinoid-related orphan receptor gamma (ROR-gamma) signaling pathway (AID 651802); details: ROR-gamma antagonist cell reporter assay; series mostly up to 92.2 µM; note: % is set by controls: 0 for no effect and ±100 for the full control effect; nearly all actives have a fitted effect of over 60% in size
Source text: National Center for Advancing Translational Sciences [NCATS]
NIH Chemical Genomics Center [NCGC]
National Institutes of Environmental Health Sciences [NIEHS]
National Toxicology Program [NTP]
Nuclear steroid hormone receptors are involved in many biological processes including inflammatory responses, cell proliferation, and apoptosis. Environmental factors or compounds disrupting these nuclear receptor pathways and gene expression may promote susceptibility to immunotoxicants and autoimmune diseases. One important group of these expression factors are the retinoid-related orphan receptors. […]
The CHO cell-based assay utilizes a TET-inducible ROR expression factor and ROR response element-LUC reporter gene. Reporter activity was induced using doxycycline and measured after 16hr incubation. Luminescence was read using Viewlux (PerkinElmer), where a decrease in reporter activity would show a decrease in luminescence.
1,000 cells in 4 uL/well were dispensed into white wall/solid bottom 1536-well plates using a Multidrop Combi (Thermo Scientific) dispenser. […] After 16hr incubation at 37C and 5% CO2, 5uL one-glo (promega) was added to each plate and following 30 min incubation at room temperature, luminescence was quantified on a ViewLux (PerkinElmer) plate reader.

[3] = qHTS assay for small molecule agonists of the antioxidant response element (ARE) signaling pathway measured by Nrf2-dependant transcriptional activity (AID 720636; active = well fitted curve in the direction sought with a large enough effect in the repeat runs; an effect the other way counts as inactive or inconclusive; note: % of control where 0% means no effect); details: ARE-luc HepG2, Nrf2 luciferase reporter, 16 h; series mostly up to 92.4 µM
How it was run: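 Quantitative HTS format in HepG2 cells stably expressing an ARE-luciferase reporter; 16 hr compound treatment at 37 C, luciferase signal detected with ONE-Glo.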

[4] = qHTS assay for small molecule antagonists of the retinoid-related orphan receptor gamma (ROR-gamma) signaling pathway - cell viability counter screen (AID 720652; active = well fitted curve in the direction sought with a large enough effect in the repeat runs; an effect the other way counts as inactive or inconclusive;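 note: compound exposure lasted 16 hr before ATP read; % is set by controls: 0 for no effect and ±100 for the full control effect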); details: RORgamma reporter cell line viability counter screen; series mostly up to 92.2 µM
How it was run: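 Cytotoxicity is quantified via intracellular ATP (CellTiter-Glo luminescence) in doxycycline-induced CHO ROR response element-luciferase reporter cells treated with compound for 16 hr at 37 C, 5% CO2.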

[5] = qHTS assay for small molecule agonists of the antioxidant response element (ARE) signaling pathway measured by Nrf2-dependant transcriptional activity - cell viability counter screen (AID 720653; active = well fitted curve in the direction sought with a large enough effect in the repeat runs; an effect the other way counts as inactive or inconclusive; note: % is set by controls: 0 for no effect and ±100 for the full control effect); details: ARE-bla HepG2 viability, CellTiter-Glo ATP luminescence, 16 h; active compounds read low
How it was run: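 ARE-bla HepG2 cells (2,000/well) rested 5 hrs at 37C/5% CO2, then exposed to compounds in DMSO for 16 hrs. Viability was read in the same wells as intracellular ATP by luminescence, 30 min at room temperature after reagent addition.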

[6] = qHTS assay for cell viability of HEK293 cells (AID 743288); details: ATP luminescence (CellTiter-Glo), 18 h, active compounds read low; note: % is set by controls: 0 for no effect and ±100 for the full control effect; nearly all actives have a fitted effect of over 50% in size
How it was run: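 The Tox21 protocol used parental HEK293 cells treated for 18 h at 37 C with compounds delivered by pintool; ATP-coupled luminescence after 30 min at room temperature gave viability.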

[7] = qHTS assay for cell viability of the p53RE-bla HCT-116 cell line (AID 743292); details: p53RE-bla HCT-116 viability, ATP luminescence, 16 h; series mostly up to 95 µM; note: % is set by controls: 0 for no effect and ±100 for the full control effect; nearly all actives have a fitted effect of over 55% in size
How it was run: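 Viability of compound-treated p53RE-bla HCT-116 cells is taken from ATP-dependent luciferase luminescence. Treatment lasts 16 h at 37 C after a 5 h settling period; detection follows 30 min at room temperature.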

[8] = P-glycoprotein substrates identified in KB-3-1 adenocarcinoma cell line, qHTS therapeutic library screen (AID 1346986); details: KB-3-1 parental cells viability, CellTiter-Glo, 72 h; series mostly up to 44.5 µM; note: nearly all actives have a fitted effect of over 60% in size
How it was run: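 KB-3-1 parental cells and P-gp-overexpressing KB-8-5-11 (colchicine omitted during assay) plated at 500 cells/well, dosed in dose-response, incubated 72 h at 37 degree C. CellTiter-Glo luminescence read; KB-8-5-11 also tested with tariquidar.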

[9] = P-glycoprotein substrates identified in KB-8-5-11 adenocarcinoma cell line, qHTS therapeutic library screen (AID 1346987); details: KB-8-5-11 (P-gp overexpressing) viability, CellTiter-Glo, 72 h; series mostly up to 44.5 µM; note: nearly all actives have a fitted effect of over 65% in size
How it was run: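 P-gp-mediated resistance screen: KB-8-5-11 cells treated 72 h with compounds in dose-response. CellTiter-Glo viability.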

Sequence of Peroxisome proliferator-activated receptor alpha (Homo sapiens) (Q07869 whole entry, looked up): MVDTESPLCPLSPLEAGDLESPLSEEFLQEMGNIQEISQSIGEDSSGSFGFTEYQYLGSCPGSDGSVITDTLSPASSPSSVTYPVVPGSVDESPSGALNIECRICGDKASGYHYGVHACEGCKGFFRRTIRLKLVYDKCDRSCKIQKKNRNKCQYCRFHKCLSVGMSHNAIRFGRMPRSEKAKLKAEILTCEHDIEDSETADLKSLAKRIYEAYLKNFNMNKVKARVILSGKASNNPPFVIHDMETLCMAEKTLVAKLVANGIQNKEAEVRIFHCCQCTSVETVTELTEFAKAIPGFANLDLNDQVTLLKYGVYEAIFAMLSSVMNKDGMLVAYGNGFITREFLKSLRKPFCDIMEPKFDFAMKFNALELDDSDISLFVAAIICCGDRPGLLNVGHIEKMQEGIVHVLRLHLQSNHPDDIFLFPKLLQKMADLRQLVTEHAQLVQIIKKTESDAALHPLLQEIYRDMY
Sequence of Nuclear receptor ROR-gamma (Homo sapiens) (P51449 whole entry, looked up): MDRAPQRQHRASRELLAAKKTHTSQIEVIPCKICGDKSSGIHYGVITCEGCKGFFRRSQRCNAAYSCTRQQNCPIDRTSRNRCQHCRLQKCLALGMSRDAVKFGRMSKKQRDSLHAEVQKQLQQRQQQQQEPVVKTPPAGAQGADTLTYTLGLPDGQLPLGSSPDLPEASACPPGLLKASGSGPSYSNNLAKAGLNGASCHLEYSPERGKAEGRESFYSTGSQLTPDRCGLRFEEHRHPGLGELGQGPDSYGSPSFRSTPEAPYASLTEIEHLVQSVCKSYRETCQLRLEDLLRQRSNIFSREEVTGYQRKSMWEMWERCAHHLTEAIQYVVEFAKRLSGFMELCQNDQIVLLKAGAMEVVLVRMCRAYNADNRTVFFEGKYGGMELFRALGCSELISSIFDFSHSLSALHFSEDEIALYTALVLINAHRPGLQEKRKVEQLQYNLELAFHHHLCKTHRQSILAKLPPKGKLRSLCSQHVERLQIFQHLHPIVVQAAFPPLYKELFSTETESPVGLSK

COc1ccc(CCC(=O)c2c(O)cc(O[C@@H]3O[C@H](CO)[C@@H](O)[C@H](O)[C@H]3O[C@@H]3O[C@@H](C)[C@H](O)[C@@H](O)[C@H]3O)cc2O)cc1O
inactive: max response [1] 0.724% | outcome [2] | outcome [3] | outcome [4] | max response [5] -0.966% | max response [6] -4.69% | outcome [7] | Potency [8] | Potency [9]

COc1cc(CC2COC(c3ccc(OC4OC(CO)C(O)C(O)C4O)c(OC)c3)C2CO)ccc1O (stereo unspecified)
inactive: Potency [8] | Potency [9]

C=CCc1ccc(O[C@@H]2O[C@H](CO)[C@@H](O)[C@H](O)[C@H]2O)c(O[C@@H]2O[C@H](CO)[C@@H](O)[C@H](O)[C@H]2O)c1
inactive: Potency [8] | Potency [9]

OCC1=C[C@@H](O)[C@@H]2C=CO[C@@H](O[C@@H]3O[C@H](CO)[C@@H](O)[C@H](O)[C@H]3O)[C@H]12
inactive: Potency [8] | Potency [9]

CCOc1ncc(S(=O)(=O)N2CCN(CC)CC2)cc1-c1nc2c(CC)n(CCOC)nc2c(=O)[nH]1
inactive: Potency [8] | Potency [9]

CC(=O)/C=C/C1(O)C(C)=CC(=O)CC1(C)C (stereo unspecified)
inactive: Potency [9]

CC(C)C1CCC(CO)=CC1/C=C(\CO)C(=O)OCC1(O)CCC(C(C)C)C2C=C(C(=O)O)COC(=O)C21 (stereo unspecified)
inactive: Potency [8] | Potency [9]

C=C1C[C@]23C[C@@]1(O)CC[C@H]2[C@@]12C=C[C@H](O)[C@@](C)(C(=O)O1)[C@H]2[C@@H]3C(=O)O
inactive: max response [1] -2.22% | outcome [2] | outcome [3] | outcome [4] | max response [5] 2.88% | max response [6] 3.04% | outcome [7]

O=C(/C=C/C=C/c1ccc2c(c1)OCO2)N1CCCCC1
inactive: max response [1] -0.461% | max response [5] 3.3% | max response [6] -12.5% | outcome [7]
